Out of some 39,000 compounds screened, about 3,300 (8.5%) were called active. For the sample, actives were picked, then their nearest neighbours and some compounds at random.

This assay has as its system HepG2. The experiment in a line: cytotoxicity call (relative viability < 0.9). The note with it: 10 µM.
In the case of `CN(C)CC(=O)N[C@H]1CC[C@@H](CCn2cc(CN(C)C)nn2)O[C@H]1CO`, the cytotoxicity call was “inactive”. The entry for `CCS(=O)(=O)Nc1ccc2c(c1)C(=O)N(C)[C@H]1CC[C@@H](CC(=O)NCCOC)O[C@H]1CO2` is “inactive”. Under `C[C@@H]1CN([C@@H](C)CO)C(=O)c2cc(NC(=O)NC3CCCCC3)ccc2O[C@H]1CN(C)C(=O)Nc1cccc2ccccc12` stands “inactive”; under `CN(C)CCCNC(=O)[C@H]1[C@H](CO)[C@H]2Cn3c(ccc(-c4cccc(C(=O)N(C)C)c4)c3=O)[C@@H]1N2`, “inactive”; under `C[C@@H]1CN([C@H](C)CO)C(=O)Cc2cc(NS(=O)(=O)c3cccs3)ccc2O[C@H]1CN(C)C(=O)Nc1cccc2ccccc12`, “inactive”. The entry for `C[C@@H]1CCCCO[C@H](CN(C)C(=O)C2CCCCC2)[C@@H](C)CN([C@H](C)CO)C(=O)c2cc(NC(=O)c3ccncc3)ccc2O1` is “inactive”; for `C#CCN([C@H](/C=C/C1CC1)[C@@H](O)CCn1cc(-c2ccc(C(=O)NO)s2)nn1)[C@@H](Cc1ccccc1)C(=O)OC` it is “inactive”; for `C[C@H](CO)N1C[C@H](C)[C@H](CN(C)Cc2cccc(C(F)(F)F)c2)Oc2ncc(-c3ccc(F)cc3)cc2C1=O` it is “inactive”. On to `O=C(C[C@H]1CC[C@H]2[C@@H](COC[C@@H](O)CN2S(=O)(=O)c2ccc(F)cc2)O1)N1CCc2ccccc2C1`, for which the cytotoxicity call is “inactive”. Under `Cc1ccc(S(=O)(=O)Nc2ccc3c(c2)C(=O)N([C@@H](C)CO)C[C@@H](C)[C@@H](CN(C)C(=O)CCC(F)(F)F)OCCCC[C@@H](C)O3)cc1` stands “inactive”; under `C[C@@H]1CN([C@@H](C)CO)C(=O)c2cc(NC(=O)Nc3ccc(C(F)(F)F)cc3)ccc2O[C@@H](C)CCCCO[C@@H]1CN(C)Cc1ccncc1`, “active”. `C[C@@H]1CCCCO[C@@H](CN(C)S(=O)(=O)c2cccs2)[C@@H](C)CN([C@H](C)CO)C(=O)c2cc(NC(=O)Nc3ccc(F)cc3)ccc2O1`: the cytotoxicity call is “inactive”.

Consider `C[C@H](CO)N1C[C@H](C)[C@H](CN(C)C(=O)C2CCCCC2)Oc2cc(C#Cc3ccncc3)ccc2S1(=O)=O`, for which the cytotoxicity call is “active”. Under `C[C@@H]1CCCCO[C@@H](CN(C)Cc2ccc(C(F)(F)F)cc2)[C@@H](C)CN([C@H](C)CO)C(=O)c2cc(NC(=O)NC3CCCCC3)ccc2O1` stands “inactive”. As to `c1cn(-c2ccc(-n3ccnc3)nn2)cn1`, the cytotoxicity call is “inactive”. The entry for `C[C@H](CO)N1C[C@H](C)[C@@H](CN(C)S(=O)(=O)c2ccc(F)cc2)Oc2ncc(-c3ccncc3)cc2C1=O` is “inactive”; for `C[C@@H]1CN([C@@H](C)CO)C(=O)CCCn2nncc2CO[C@H]1CN(C)C(=O)c1ccc(N2CCN(C)CC2)cc1` it is “inactive”; for `COc1ccc(S(=O)(=O)N(C)C[C@H]2OCCCC[C@@H](C)Oc3ccc(NC(=O)Nc4ccc5c(c4)OCO5)cc3C(=O)N([C@@H](C)CO)C[C@@H]2C)cc1` it is “active”. Under `CCC(=O)N[C@@H]1C=C[C@@H](CC(=O)OC)O[C@@H]1CO` stands “inactive”.

Turning to `CCOC(=O)Cc1csc(/C(=N/O)C(N)=O)n1`, the cytotoxicity call was “inactive”.

For `COc1cccc2c1C(=O)c1c(O)c3c(c(O)c1C2=O)C[C@@](O)(C(=O)CO)C[C@@H]3O[C@H]1C[C@H](N)[C@H](O)[C@H](C)O1`, the cytotoxicity call is “active”. Under `C[C@@H]1CN([C@@H](C)CO)C(=O)CCCn2cc(nn2)CO[C@H]1CN(C)S(=O)(=O)c1cccc(C#N)c1` stands “inactive”.

Take `CO[C@H]1CN(C)C(=O)c2cc(NS(=O)(=O)CC(F)(F)F)ccc2OC[C@@H](C)N(Cc2cccnc2)C[C@@H]1C`: the cytotoxicity call was “inactive”. Take `O=C(C[C@H]1CC[C@@H]2[C@H](COC[C@H](O)CN2C(=O)c2ccccc2F)O1)N1CCN(c2ccccc2)CC1`: the cytotoxicity call was “inactive”. The entry for `C[C@@H]1CN([C@H](C)CO)C(=O)c2cccc(NC(=O)Nc3ccccc3)c2O[C@@H]1CN(C)Cc1ccc(Cl)c(Cl)c1` is “inactive”; for `NNc1ccc2c(N)[nH]nc2c1` it is “inactive”; for `Cc1ccc(S(=O)(=O)Nc2ccc3c(c2)C(=O)N([C@H](C)CO)C[C@@H](C)[C@@H](CN(C)C(=O)Nc2ccc4c(c2)OCO4)OCCCC[C@H](C)O3)cc1` it is “inactive”. `Cc1cc(O[C@@H](CCC(F)(F)F)c2ccc(C(=O)NCCC(=O)O)cc2)cc(C)c1-c1ccc(C(C)(C)C)cc1`: the cytotoxicity call was “inactive”.

In the case of `C[C@@H]1CCCCO[C@H](CN(C)Cc2ccc(C(F)(F)F)cc2)[C@@H](C)CN([C@H](C)CO)C(=O)c2cc(NS(=O)(=O)c3ccccc3)ccc2O1`, the cytotoxicity call was “inactive”. The entry for `C[C@@H]1CCCCO[C@H](CN(C)S(=O)(=O)c2cn(C)cn2)[C@@H](C)CN([C@@H](C)CO)C(=O)c2cc(N(C)C)ccc2O1` is “inactive”; for `Cn1nc(C(=O)O)c2ccccc2c1=O` it is “inactive”; for `C[C@@H]1CN([C@@H](C)CO)C(=O)c2cc(NC(=O)Cc3ccccc3)ccc2O[C@@H](C)CCCCO[C@@H]1CN(C)Cc1ccc(C(F)(F)F)cc1` it is “inactive”. The entry for `COc1ccc(C#Cc2ccc3c(c2)[C@]2(C(=O)N3)[C@H](c3ccc(OCCO)cc3)N3[C@H](c4ccccc4)[C@H](c4ccccc4)OC(=O)[C@H]3[C@@H]2C(=O)N2CCN(c3ncccn3)CC2)cc1` is “inactive”; for `COc1c(O)cc2c(c1O)C1OC(CO)C(O)C(O)C1OC2=O` (stereo unspecified) it is “inactive”; for `O=C(O)COc1nn(Cc2ccccc2)c2ccccc12` it is “inactive”. Under `CCc1ccc(/C=C2\SC(=O)N(CCCCCCNC(=O)c3ccccc3Nc3ccc([N+](=O)[O-])c4nonc34)C2=O)cc1` stands “active”. In the case of `Cn1cnc(S(=O)(=O)N[C@@H]2C=C[C@@H](CC(=O)Nc3ccccc3)O[C@@H]2CO)c1`, the cytotoxicity call is “inactive”.

With `O=C(C[C@@H]1C=C[C@H](NC(=O)c2ccc(F)cc2)[C@H](CO)O1)NCc1ccncn1`, the cytotoxicity call was “inactive”. The entry for `C[C@H](CO)N1C[C@H](C)[C@@H](CN(C)Cc2ccc(C(F)(F)F)cc2)Oc2ccc(NC(=O)C3CCCCC3)cc2CC1=O` is “inactive”; for `CCS(=O)(=O)N1CCc2ccc(N)cc2C1` it is “inactive”. Under `C[C@@H]1CN([C@@H](C)CO)C(=O)c2cc(NC(=O)C3CC3)ccc2O[C@@H]1CN(C)S(=O)(=O)c1ccc(Cl)cc1` stands “inactive”; under `C[C@@H]1CN([C@@H](C)CO)C(=O)c2cc(NC(=O)Nc3ccc(F)cc3)ccc2O[C@@H](C)CCCCO[C@@H]1CN(C)C(=O)c1ccccc1`, “inactive”; under `CCC(=O)OC1(C(=O)SCF)C(C)CC2C3CC(F)C4=CC(=O)C=CC4(C)C3(F)C(O)CC21C` (stereo unspecified), “inactive”. Under `Cc1ccc(S(=O)(=O)N(C)C[C@H]2OCCCC[C@H](C)Oc3ccc(NC(=O)CCC(F)(F)F)cc3C(=O)N([C@H](C)CO)C[C@H]2C)cc1` stands “inactive”. As to `C[C@H]1CN([C@@H](C)CO)C(=O)c2cccc(NC(=O)NC3CCCCC3)c2O[C@H]1CN(C)Cc1ccc(Oc2ccccc2)cc1`, the cytotoxicity call is “inactive”. Under `COc1ccc(NC(=O)N(C)C[C@H]2OCCCC[C@H](C)Oc3ccc(NC(=O)Nc4ccccc4)cc3C(=O)N([C@@H](C)CO)C[C@@H]2C)cc1` stands “inactive”; under `CN(C)CCCNC(=O)C[C@@H]1CC[C@@H]2[C@H](COC[C@H](O)CN2S(=O)(=O)c2ccccc2)O1`, “inactive”; under `C[C@@H]1CCCCO[C@@H](CN(C)S(=O)(=O)c2ccc(F)cc2)[C@@H](C)CN([C@@H](C)CO)C(=O)c2cc(NC(=O)Nc3cccc4ccccc34)ccc2O1`, “inactive”. Under `COc1cc(N)ccn1` stands “active”; under `N#Cc1cn(C2CCCCC2)c(=O)[nH]c1=O`, “inactive”; under `Cc1noc(C)c1S(=O)(=O)N(C)C[C@H]1Oc2ccc(NC(=O)Cn3cnnn3)cc2C(=O)N([C@H](C)CO)C[C@H]1C`, “inactive”. The entry for `Cc1ccc(S(=O)(=O)N(C)C[C@H]2Oc3ccc(NC(=O)NC(C)C)cc3C(=O)N([C@@H](C)CO)C[C@H]2C)cc1` is “inactive”; for `C[C@H]1CN([C@@H](C)CO)C(=O)c2cc(NC(=O)Nc3ccccc3)ccc2O[C@H]1CN(C)Cc1ccc(C(F)(F)F)cc1` it is “inactive”.

With `CNCCCC12CCC(c3ccccc31)c1ccccc12.Cl`, the cytotoxicity call was “active”. Under `CN(C)CCNC(=O)[C@H]1Cn2ccnc2C2(CCN(Cc3nccs3)CC2)O1` stands “inactive”.

In the case of `C[C@@H]1CN([C@H](C)CO)C(=O)c2cc(NC(=O)Nc3cccc4ccccc34)ccc2O[C@H]1CN(C)C(=O)Nc1ccccc1`, the cytotoxicity call is “inactive”. The entry for `O=C(N[C@H]1C=C[C@@H](CC(=O)N2CCOCC2)O[C@@H]1CO)c1ccccn1` is “inactive”; for `C[C@@H]1CCCCO[C@@H](CN(C)C(=O)Nc2cccc3ccccc23)[C@H](C)CN([C@H](C)CO)C(=O)c2cc(NC(=O)Cc3ccccc3)ccc2O1` it is “inactive”. The entry for `C[C@H]1CN([C@@H](C)CO)C(=O)c2cc(C#Cc3ccncc3)cnc2O[C@@H]1CN(C)S(=O)(=O)c1ccccc1F` is “active”; for `C[C@@H]1CN([C@H](C)CO)C(=O)Cc2cc(NC(=O)Nc3ccc(C(F)(F)F)cc3)ccc2O[C@@H]1CN(C)Cc1ccc(Cl)c(Cl)c1` it is “active”; for `CCOC(=O)[C@H]1C/C=C/C[C@H](C(=O)OCC)C(=O)O[C@H]2[C@@H](OC)O[C@H](CO)[C@@H](OC(=O)Nc3ccc4c(c3)OCO4)[C@@H]2OC1=O` it is “active”. The entry for `CO[C@@H]1CN(C)C(=O)c2cc(NS(C)(=O)=O)ccc2OC[C@H](C)N(C(=O)C2CCCCC2)C[C@@H]1C` is “active”; for `CC(C)=CCC/C(C)=C/CC1=C(C)C(=O)c2ccccc2C1=O` it is “inactive”; for `CO[C@@H](CN(C)C(=O)C1CCOCC1)[C@@H](C)CN(C(=O)Nc1ccc(C(F)(F)F)cc1)[C@@H](C)CO` it is “inactive”. With `C/C1=C2/[N]([Co+][OH])[C@H]([C@H](CC(N)=O)[C@@]2(C)CCC(=O)NC[C@@H](C)OP(=O)(O)O[C@H]2[C@@H](O)[C@@H](n3cnc4cc(C)c(C)cc43)O[C@@H]2CO)[C@]2(C)N=C(/C(C)=C3N=C(/C=C4N=C1[C@@H](CCC(N)=O)C/4(C)C)[C@@H](CCC(N)=O)[C@]\3(C)CC(N)=O)[C@@H](CCC(N)=O)[C@]2(C)CC(N)=O`, the cytotoxicity call is “active”. The entry for `COc1ccc(NC(=O)Nc2cccc3c2O[C@H](CN(C)Cc2ccc(Oc4ccccc4)cc2)[C@@H](C)CN([C@@H](C)CO)C3=O)cc1` is “inactive”.
